# IMPase inh: qHTS Assay for Identifying the Cell-Membrane Permeable IMPase Inhibitors; 120,000 tested, under 10 active; AID 901, 2007; inhibition (IP1 accumulation), % at 46.1 µM; Inositol monophosphatase 1 (Rattus norvegicus), P97697; CHO-M1 cells, IP1 accumulation, HTRF TR-FRET ratio; active = well fitted curve in the direction sought with a large enough effect in the signal ratio, not every such curve was filed as active; inconclusive = small, poorly fitted or top-dose-only effect, or a change in a side signal; inactive = no such curve, though single readings can be large or run the other way; the % refers to the signal ratio;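 note: cells stimulated with carbachol in lithium chloride buffer; plate controls were DMSO basal wells for no effect and reference inhibitor wells for full effect; higher means more IMPase inhibition seen as more IP1 and lower FRET ratio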
# Target sequence (P97697 whole entry, looked up): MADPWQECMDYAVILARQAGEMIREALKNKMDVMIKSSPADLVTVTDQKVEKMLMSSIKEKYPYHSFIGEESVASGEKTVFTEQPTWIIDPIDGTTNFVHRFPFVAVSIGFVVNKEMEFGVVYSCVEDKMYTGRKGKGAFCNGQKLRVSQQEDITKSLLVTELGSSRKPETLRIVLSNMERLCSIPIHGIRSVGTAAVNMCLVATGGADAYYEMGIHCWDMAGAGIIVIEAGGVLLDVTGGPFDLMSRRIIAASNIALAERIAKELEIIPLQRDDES
#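 CHO-M1, 2000 cells/well, cultured 16–30 h; cpd up to 46 uM; carbachol (50 uM solution, stimulation buffer w/ 50 mM LiCl, pH 7.4), 30 min 37C; IP-One TR-FRET, 10 min RT; Ex 320/Em 665, 620; Hill-fit AC50.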
# LMNA splice mod: qHTS Assay for Modulators of Lamin A Splicing; HeLa LMNA splicing GFP/RFP minigene ratio, 48 h; Potency, µM (titrated, usually from 46.1 µM), inactives show at the highest dose ratio change, negative = inhibition, most hits filed as inhibitors; actives 0.01% (n = 200,000); active = well fitted inhibition curve with a large enough effect in the signal ratio, with a control signal flat, not every such curve was filed as active; inconclusive = small, poorly fitted or top-dose-only effect, or effect the other way, or a change in a side signal; the % refers to the signal ratio; note: potency is the fitted concentration of half-maximal effect
#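 S3 HeLa stable clones carrying a lamin A-EGFP splicing minigene plus DsRed2 were seeded at 600 cells/well in Opti-MEM with 2% FBS, pin-dosed and incubated 48 h at 37°C. Acumen cytometry (488 nm) gave the GFP/RFP total-intensity ratio.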
# ALDH1A1 block: qHTS Assay for Inhibitors of Aldehyde Dehydrogenase 1 (ALDH1A1); AID 1030, 2008; actives 7.3% (n = 220,000); Purified ALDH1A1, NADH fluorescence, propionaldehyde substrate; Aldehyde dehydrogenase 1A1 (Homo sapiens), P00352; Potency, µM (highest dose often 75.3 µM), without a hit: top-dose activity, negative = inhibition, actives largely listed as inhibitors;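 note: potency is the fitted concentration of half-maximal effect; plate controls were no enzyme wells and a reference inhibitor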
# Luc counter: Counterscreen for Luciferase (Kinase-Glo TM) Inhibition; AID 1379, 2008; actives 0.28% (n = 200,000); Luciferin 4-monooxygenase (Photuris pensylvanica), Q27757; Kinase-Glo luciferase, ATP luminescence, 8 min; Potency, µM (doses to about 38.3 µM), for the others: at the top dose activity change, negative = inhibition, most hits filed as inhibitors; active = well fitted inhibition curve with a large enough effect; inconclusive = small, poorly fitted or top-dose-only effect; note: potency is the fitted concentration of half-maximal effect; nearly all actives have a fitted effect of over 60% in size
#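 Compounds were added to a substrate mix at pH 7.2 (50 mM imidazole, 10 uM ATP, within the enzyme's linear range), followed by Kinase-Glo detection reagent; luminescence was measured after 8 minutes at ambient temperature.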
# PNC assembly inh: High Content Assay for Compounds that inhibit the Assembly of the Perinucleolar Compartment; PC3M PTB-GFP, PNC prevalence imaging, 16 h; hits give low values; activity change (PNC), negative = inhibition, % at 10 µM; actives 3.1% (n = 140,000);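 active = readout at or below -70, meaning at least 70% loss of cells showing the perinucleolar compartment, a nuclear body marking cancer cells; inconclusive = readout between -30 and a set limit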;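 note: plate controls were DMSO wells for no effect and camptothecin positive control wells for full effect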
#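 PC3M cells stably expressing PTB-GFP, 750–1000 cells/well, treated 16 h at 37 °C with compound (23 nl of library stock), in duplicate. After paraformaldehyde fixation and Hoechst stain, imaged at 20x; PNC prevalence scored by image analysis.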
# HPGD block: qHTS Assay for Inhibitors of HPGD (15-Hydroxyprostaglandin Dehydrogenase); purified HPGD, NADH fluorescence kinetic, PGE2 substrate; Potency, µM, for inactives: top-dose activity change, negative = inhibition, hits mostly inhibitors; actives 4.3% (n = 150,000); note: potency is the fitted concentration of half-maximal effect
# Target sequence (P15428 whole entry, looked up): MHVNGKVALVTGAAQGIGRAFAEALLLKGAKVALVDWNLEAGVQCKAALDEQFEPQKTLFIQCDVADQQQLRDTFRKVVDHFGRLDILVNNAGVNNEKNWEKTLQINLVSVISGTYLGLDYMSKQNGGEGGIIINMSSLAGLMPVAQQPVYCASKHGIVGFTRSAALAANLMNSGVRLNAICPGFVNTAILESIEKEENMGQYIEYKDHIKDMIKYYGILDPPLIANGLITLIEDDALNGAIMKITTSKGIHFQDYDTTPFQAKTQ
#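 NADH formation kinetics: reaction with 30 uM PGE2 and 1 mM NAD+ (final), 20 nM enzyme, Tris-HCl pH 8 with Tween 20, after 15 min compound preincubation at room temperature. Fluorescence change, last versus first of five reads.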
# The depositor's hits bear a star; u = inconclusive; x = no result shown; [ ] = another dose, or the depositor's remark. Only some compounds are listed: those with a hit (about 10% of all), similar ones and a draw of the others. Unless noted, calls come from the whole dose curve; as a rule, active = well fitted inhibition curve with a large enough effect (not every such curve was filed as active); inconclusive = small, poorly fitted or top-dose-only effect, or another doubt; inactive = no such curve, though single readings can be large or run the other way. Unless noted, % is set by controls: 0 for no effect and ±100 for the full control effect.
SMILES,IMPase inh,LMNA splice mod,ALDH1A1 block,Luc counter,PNC assembly inh,HPGD block
O=C(Nc1ccc2c(c1)OCO2)C(c1ccc(Cl)cc1)N1CCN(C(=O)c2ccco2)CC1 (centres undefined),4,-11%,-12%,0%,9,-5%
CC(C)=CCC/C(C)=C/CC/C(C)=C/CSCC(=O)O,x,x,0%,1%,x,-12%
CCNc1ncc2nc(-c3cc(F)cc(F)c3)c(=O)n(Cc3cccs3)c2n1,x,x,u,0%,x,u
Cc1ccc(NC(=O)c2noc(C(C)C)c2[N+](=O)[O-])cc1,x,15%[46 µM],10µM*,-1%,x,x
Cc1ccc(-c2nn3c(=O)cc(CN4CCN(C(=O)c5ccc(C(C)(C)C)cc5)CC4)nc3s2)cc1,x,-4%[46 µM],x,x,x,x
CCc1ccc2c(c1)c1nnc(NN)nc1n2CC,8,u,2.8µM*,-6%,-15,u
COc1ccc(OC)c(CCNC(=O)CCCn2c(=O)c3cccn3c3ccc(F)cc32)c1,x,23%[46 µM],x,x,x,x
C=CCN1C(=O)/C(=C2\SC(N3CCOCC3)=NC2=O)c2cc(Br)ccc21,-3,-13%,3.5µM*,-5%,-28,-15%
CCCCNC(=O)c1ccc2c(c1)ncn2C1CCCC1,-5,4%,-5%,-2%,1,8.9µM*
Cc1cc(C)c(O)c(N)c1,x,u,25µM*,-5%,x,x
O=C(NC(c1ccccc1)c1ccccc1)c1ccc(Br)o1,3,-4%,0.79µM*,4%,35,-2%
CCOc1nc(OCC)nc(N2CCC(C)CC2)n1,7,18%,10µM*,-2%,38,-3%
CC1(C)C(=O)Nc2ccccc2N1C(=O)Cn1ncc(Cl)c(Cl)c1=O,x,x,1.1µM*,x,x,x
CCCCc1nn(-c2cc(Cl)ccc2OC)c2c1C(=O)CC(C)(C)C2,12,3%,4%,0%,u,-1%
Cc1cc(=O)[nH]c(SCc2nc3ccc([N+](=O)[O-])cc3[nH]2)n1,x,0%,u,-1%,u,u
CCOC(=O)Nc1cccc(Nc2ccccc2)c1,-2,u,-6%,-2%,u,-18%
COc1ccc2[nH]c(C)c(C(=O)CN3CCc4cc(OC)c(OC)cc4C3)c2c1,11,-7%,10µM*,x,-20,x
COC(=O)c1c(NC(=O)CCNCc2ccco2)sc2c1CCC2,x,x,24µM*,x,x,x
Cc1cccc(C2=N[C@@H](Cc3ccccc3)CO2)c1,x,x,-11%[120 µM],2%[39.9 µM],x,-14%
CCOC(=O)c1c(C)[nH]c(C)c1C(=O)CSc1nc2ccccc2c(=O)n1-c1ccccc1C,x,-7%,20µM*,-2%,-12,-8%
COc1ccc(C(=O)Nc2ccc3c(c2)CCCN3S(=O)(=O)c2ccc(C)cc2)c(OC)c1,x,-7%[46 µM],x,x,x,x
CCOC(=O)c1cccc(Nc2cc(C)nc(C)n2)c1,x,2%[46 µM],x,x,x,x
CCOC(=O)Cc1csc(NC(=O)c2cc3c(s2)CCCC3)n1,2,8%,u,7%,5,-8%
O=C1C2C3C=CC(C3=C3CCCCC3)C2C(=O)N1c1ccccc1 (centres undefined),-7,3%,10µM*,-1%,20,-2%
CCOc1cc(Br)cc(C2NC(=O)c3c(sc4c3CCN(C)C4)N2)c1O (centres undefined),-8,x,x,x,x,x
COc1ccc(C2=C(N3CCN(c4cccc(C)c4C)CC3)c3ccccc3C2=O)cc1,16,x,x,x,x,x
Cc1ccc(C)c(OCCn2c(=O)c3c(ncn3C3CCCC3)n(Cc3ccccc3)c2=O)c1,x,u,-3%,-2%,-119*,-10%
CC(C)N=C1NN=C(c2ccc(F)cc2)CS1,x,x,u,10µM*,x,x

# Source: PubChem
